Measurements as given in PubChem BioAssay.
A number with no mark means an inactive call. Calls of active or inactive are those of the source. How the calls were made is not given here.

Molecular target: L-lactate dehydrogenase (Plasmodium falciparum (isolate CDC / Honduras)) (UniProt Q27743)
Assay: PfLDH activity inhibition – cell lysate, 3D7 strain, counter-screen for P. falciparum growth inhibition project (AID 2304);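 further: 0% = vehicle and 100% = reference inhibitor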
Details: P. falciparum 3D7 crude extract, LDH APAD/NBT absorbance; at 2 µM; stronger effect = higher value

L-lactate dehydrogenase (Plasmodium falciparum (isolate CDC / Honduras)), sequence (Q27743 whole entry, looked up): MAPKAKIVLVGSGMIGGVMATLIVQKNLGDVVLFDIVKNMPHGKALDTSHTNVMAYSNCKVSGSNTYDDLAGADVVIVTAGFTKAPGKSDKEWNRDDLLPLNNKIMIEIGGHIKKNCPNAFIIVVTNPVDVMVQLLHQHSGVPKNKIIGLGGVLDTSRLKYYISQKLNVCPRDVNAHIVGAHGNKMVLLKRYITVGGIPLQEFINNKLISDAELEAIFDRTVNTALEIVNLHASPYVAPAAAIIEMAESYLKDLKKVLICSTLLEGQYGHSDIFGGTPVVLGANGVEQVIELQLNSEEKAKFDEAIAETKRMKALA

Structure (SMILES)	inhibition [%]
CC(C)CNCc1cccc(-c2cccc(CN(CCCN3CCN(C)CC3)C(=O)NC3CCCCC3)c2)c1	0
CC(C)c1ccc(S(=O)(=O)Nc2cccc(CCN3CCC(N4CCCCC4)CC3)c2)cc1	6
O=C1Nc2cccc3c2C1(CCCCN1CCC(c2c[nH]c4cc(C(F)(F)F)ccc24)CC1)CCC3 (stereo not drawn)	3

Test system: not listed separately
Assay: inhibition of 3D7 malaria parasite growth – strain 3D7 (AID 2306);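 further: 0% = DMSO wells and 100% = chloroquine plus artemisinin control wells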
Details: P. falciparum 3D7 erythrocytic growth, LDH absorbance, 72 h; at 2 µM; stronger effect = higher value

Structure (SMILES)	growth inhibition
Cc1nnsc1C(=O)Nc1ccc(-c2ccc(-c3nc4c(C)cccc4[nH]3)s2)cc1	100% (active)
O=C([C@@H]1CCCCN1c1ccc([N+](=O)[O-])c2ccccc12)N1CCN(c2ncccn2)CC1	97% (active)
O=C(/C=C/c1ccc(Cl)c(Cl)c1)NCCCCCN1CCCN(C(=S)Nc2cccc(Cl)c2)CC1	93% (active)
O=C(Nc1cccc(-c2cccc(-c3nc4ccc(C(F)(F)F)cc4[nH]3)c2)c1)c1csnn1	99% (active)
Cc1cc(CN2C(=O)C(c3ccccc3)(c3ccccc3)N=C2N)c(C(F)(F)F)o1	97% (active)
COc1ccc(-c2ccc(NC(=O)c3ccccc3)cc2)cc1CN1CCCN(C)CC1	92% (active)
COc1ccc2nccc(N3C[C@H]4C[C@@H]3CN4CCNCc3ccc4c(n3)NC(=O)CS4)c2n1	99% (active)
COc1ccc2ncc(OC)c(CCN3CC[C@@H](NCc4ccc5c(n4)NC(=O)CS5)[C@H](O)C3)c2n1	94% (active)
Cn1cncc1C(=O)Nc1cccc(-c2ccc(-c3nc4ccc(C(F)(F)F)cc4[nH]3)cc2)c1	97% (active)
Cc1c(-c2cccc(CNCCc3ccc(Cl)cc3)c2)cnc(N)c1C	87% (active)
O=C(N[C@@H](Cc1ccccc1)C(=O)O)c1cc(-c2ccc(F)cc2)no1 (tested in a mixture with another compound)	96% (active)
O=C(NCCCCCN1CCC(c2c[nH]c3ccccc23)CC1)Nc1cccc(I)c1	99% (active)
O=C(Nc1ccc(N2CCCCC2)c(Cl)c1)c1ccco1	96% (active)
CC(C)C(C(=O)Nc1ccc2c(c1)OCO2)c1ccc(Cl)cc1 (stereo not drawn)	98% (active)
CC(C)c1ncc(-c2ccncc2)c(C2CCC(CNC(=O)c3ccncc3)CC2)n1 (stereo not drawn)	85% (active)
O=S(=O)(NCCN1CCCC1)c1cccc(-c2cccc(CNCc3ccc(F)cc3)c2)c1	99% (active)
CCCC(C)NC(=O)c1cnn(-c2ccc(C(C)(C)C)cc2)c1OCc1ccc(Br)cc1 (stereo not drawn)	84% (active)
COC(=O)c1cccc(CNCc2cccc(-c3cccc(-c4nc5ccc(F)cc5[nH]4)c3)c2)c1	101% (active)
CCCCCN1CCC(NS(=O)(=O)c2cccc(C(=O)Nc3cccc(C(F)(F)F)c3)c2)C1 (stereo not drawn)	86% (active)
CCNc1cc(C(=O)N[C@@H](Cc2ccccc2)[C@H](O)CNC2(CCC(C)C)CC2)cc(N2CCCCS2(=O)=O)c1	90% (active)

Structure (SMILES)	growth inhibition
COc1cc2nc(NC3CCN(Cc4ccccc4)CC3)nc(N)c2cc1OC	101% (active)
CCN(CC)CCCNc1ncc2c(-c3ccc(NC(=O)Nc4cc(C(F)(F)F)ccc4F)c(F)c3)nn(C)c2n1	94% (active)
CN(C)CCOc1cc(NC(=O)Nc2ccc(Oc3ccccc3)cc2)ccc1I	89% (active)
COc1ccc(NC(=O)/C=C/c2ccc(-c3ccccc3)cc2)cc1N1CCN(C)CC1	90% (active)
CCc1c[nH]c2c(N3CCCS3(=O)=O)cc(C(=O)N[C@@H](Cc3ccccc3)[C@H](O)CNC(C)(C)CCCC(C)C)cc12	96% (active)
O[C@H]1[C@H](OCc2ccc(-c3ccccc3)cc2)CC[C@@H]1N1CCCCC1	96% (active)
Cc1ccc(NC(=O)c2ccc(CN3CCCN(Cc4cccc(O)c4)CC3)cc2)cc1F	97% (active)
CCNc1cc(C(=O)N[C@@H](Cc2ccccc2)[C@H](O)CNC2CCC(C(C)(C)C)CC2)cc(N2CCCC2=O)c1 (stereo partly drawn)	98% (active)
OC(COCc1ccc(-c2ccccc2)cc1)CN1CCCCC1 (stereo not drawn)	99% (active)
Nc1ccc2nc(C=Cc3ccc(Cl)cc3)[nH]c2c1	91% (active)
CC(C)NCc1cccc(-c2ccc(NC(=O)c3ccc(F)cc3)cc2)c1	92% (active)
CN(CCCc1c[nH]c2ccccc12)CCC1CCC(NC(=O)/C=C/c2ccc(Cl)c(Cl)c2)CC1 (stereo not drawn)	99% (active)
Cc1c(-c2cccc(C(C)(C)NCCCN3CCCCC3)c2)cnc(N)c1C	95% (active)
CC(CN(C)C)C(=O)Nc1cccc(-c2cccc(-c3nc4ccccc4[nH]3)c2)c1 (stereo not drawn)	94% (active)
O=[N+]([O-])c1cccc(CNCC2CCN(Cc3ccc(Cl)c(Cl)c3)CC2)c1	101% (active)
NC(N)=NCCCN(Cc1ccccc1)c1ccccc1	100% (active)
Cc1cc(=O)c(-c2ccc(OCc3ccc(OC(F)(F)F)cc3)cc2)c(C)[nH]1	97% (active)
CC(C)CNCc1cccc(-c2cccc(CN(CCCN3CCN(C)CC3)C(=O)NC3CCCCC3)c2)c1	100% (active)
CC(C)c1ccc(S(=O)(=O)Nc2cccc(CCN3CCC(N4CCCCC4)CC3)c2)cc1	101% (active)
O=C1Nc2cccc3c2C1(CCCCN1CCC(c2c[nH]c4cc(C(F)(F)F)ccc24)CC1)CCC3 (stereo not drawn)	99% (active)
